Test results as given in PubChem BioAssay (Tox21).
A number with no mark means an inactive call. The source made the active and inactive calls. Calls come from the whole dose curve; as a rule, active = well fitted curve in the direction sought with a large enough effect in the repeat runs; inconclusive = weak or mixed curves; inactive = flat fitted curve, though single readings scatter.

Experiment: qHTS assay to test for compound auto fluorescence at 590 nm (red) in HEK293 cells (AID 720679)
Settings: red autofluorescence 540/590 nm; series mostly up to 91.3 µM
Text: National Center for Advancing Translational Sciences [NCATS]
NIH Chemical Genomics Center [NCGC]
U.S. Environmental Protection Agency [EPA]
National Institutes of Environmental Health Sciences [NIEHS]
National Toxicology Program [NTP]
U.S. Food and Drug Administration [FDA]
Compound auto fluorescence often interferes with screening of the compound library against various biological targets and signaling pathways. Some of these compounds may have fluorophoric properties. Such properties may interfere with the assay outputs resulting in false positives and/or negatives. To decrease such complications and ensure the compound activities are relevant in terms of biological response, the Tox21 10K compound library was screened for auto fluorescence.
From the fluorophores used as reporter signals in our screening assays, the auto fluorescence equivalencies of compounds against three fluorophores have been evaluated: Triamterene, Fluorescein and Rose Bengal sodium for blue, green and red fluorescence, respectively. The fluorescence intensities were measured using Excitation/Emission wavelengths at 405/460nm, 485/535nm and 540/590nm for blue, green and red labels, respectively. This assay includes the red fluorescence data.
Tox21 Assay Protocol Summary:
2,000 HEK293 cells in 5 uL of culture medium containing 10% dialyzed FBS per well were dispensed into black wall/clear bottom 1536-well plates using a Multidrop Combi Dispenser (Thermo Scientific). The assay plates were incubated for 4-5 hr at 37C to allow cell attachment to the well bottom, followed by the transfer of 23 nL compound or DMSO vehicle by a pintool work station (Kalypsys, San Diego, CA). After the assay plates were incubated overnight at 37C and 5% CO2, fluorescence intensities in the assay plates were measured by an Envision (PerkinElmer, Shelton, CT) plate reader using three labels for measuring blue, green and red fluorescence at […] 460, 535 and 590nm respectively.
% is set by controls: 0 for no effect and ±100 for the full control effect.

SMILES	outcome	fluorescence, % of fluorescent control
CC(=O)OCC1=C(C(=O)O)N2C(=O)[C@@H](NC(=O)CSc3ccncc3)[C@H]2SC1	inactive	–
CNS(=O)(=O)c1cc(C(=O)N2CCC(CCN3C4CCC3CC(n3c(C)nc5ccccc53)C4)(c3cccc(F)c3)CC2)c(Cl)cc1F (stereo not given)	inactive	–
CC(=O)NCCO	inactive	–
C=CCOC(=O)COCCC(C)C	inactive	–
CC/C=C\C/C=C\C/C=C\CCCCCCCC(=O)OCC	inactive	–
CCCCCCCC(=O)OCCCCCC	inactive	–
CC1CCC(C(C)CS)CC1S (stereo not given)	inactive	–
C=Cc1ccc(OC(C)=O)cc1	inactive	–
O=C(O)CCC(=O)c1ccc(-c2ccccc2)cc1	–	-0.0888% [at 18.6 µM]
BrC(Br)C(Br)Br	inactive	–
O=C(O)CNC(=O)c1ccccc1I	inactive	–
O=c1[nH][nH]c(=O)c2cc([N+](=O)[O-])ccc12	inactive	–
CCC(Cl)CC(Cl)C(Cl)C(Cl)C(Cl)C(C)Cl (stereo not given)	–	-0.173% [at 13.4 µM]
Cc1ccc2c(c1)CCCN2	inactive	–
Nc1c(Cl)cc(Cl)cc1[N+](=O)[O-]	inactive	–
CC(=O)c1ccc[nH]1	inactive	–
CC(CN(CCN(CC(C)OCCO)CC(C)OCCO)CC(C)OCCO)OCCO (stereo not given)	inactive	–
C=C(C)c1ccccc1	inactive	–
CC(C)c1ccc(C(=O)N=C(N)N)cc1S(C)(=O)=O	inactive	–
COc1cc(NS(=O)(=O)c2ccc(N)cc2)nc(C)n1	inactive	–

SMILES	outcome	fluorescence, % of fluorescent control
CC(C)COC(=O)c1ccc(O)cc1	inactive	–
CC12CC3CC(C)(C1)CC(N)(C3)C2	inactive	–
N[C@@H](Cc1cc(I)c(O)c(I)c1)C(=O)O	inactive	–
COc1cc(OC)c2ccc(=O)oc2c1	inactive	–
O=c1[nH]c2cc(C(F)(F)F)c(N3CCOCC3)cc2n(CP(=O)(O)O)c1=O	inactive	–
CN1CCCN(C(c2ccccc2)c2ccc(Cl)cc2)CC1 (stereo not given)	inactive	–
Cc1cccc(C)c1NC(=O)c1cc(S(N)(=O)=O)c(Cl)cc1O	inactive	–
CCN(Cc1cccc(S(=O)(=O)O)c1)c1ccc(C(=C2C=CC(=[N+](CC)Cc3cccc(S(=O)(=O)O)c3)C=C2)c2ccc(O)cc2S(=O)(=O)[O-])cc1	inactive	–
COc1cc(S(=O)(=O)Nc2ccccc2)c(OC)cc1N	inactive	–
O=C1OC[C@H](Cc2cccc(O)c2)[C@H]1Cc1cccc(O)c1	inactive	–
CNC1CCCN(c2c(F)cc3c(=O)c(C(=O)O)cn(C4CC4)c3c2OC)C1 (stereo not given)	inactive	–
CCOC(=O)c1c(N)sc2c1CCN(Cc1ccccc1)C2	inactive	–
CC[C@@H](CO)NCCN[C@@H](CC)CO	–	-0.143% [at 18.6 µM]
ClC1=C(Cl)C1(Cl)Cl	inactive	–
CCCCCCOC(=O)CCCCC	inactive	–
O=C(NC(Cc1cc(=O)[nH]c2ccccc12)C(=O)O)c1ccc(Cl)cc1 (stereo not given)	inactive	–
Oc1ccc2c(c1)Cc1ccccc1-2	inactive	–
C1=CCC2CC=CC2C1 (stereo not given)	inactive	–
COC(CC(C)CCCC(C)(C)O)OC (stereo not given)	inactive	–
CC1CCCO1 (stereo not given)	inactive	–
